{"source": "PubChem BioAssay (NCI)", "note": "Several values for one entry are separate records, joined by “and”; a condition that tells them apart may be missing. Identical values can stand only once. The panel holds about 83,000 compounds, 20% with a hit somewhere; the sample as a whole holds those more often.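 Interpretation: 100, growth as untreated; towards 0, rising growth inhibition; 0, no net growth; 0 to -100, cell death. Compounds scoring below 10 were considered active.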 Unmarked numbers belong to inactive results. Activity calls are given as the source filed them.", "data": [{"system": "A549/ATCC NSCLC", "test": "NCI-60 one-dose screen, 48 h (100 = growth as untreated, 0 = no growth, -100 = all killed)", "details": "1 µM", "units": {"growth": "%"}, "values": [{"smiles": "CC/C(=C(\\c1ccc(O)cc1)c1ccc(OCCN(C)C(=O)COCCNC(=O)Cc2ccc3c(c2)CN([C@@H]2CCC(=O)NC2=O)C3=O)cc1)c1ccccc1", "growth": 95.7}, {"smiles": "CC/C(=C(\\c1ccc(O)cc1)c1ccc(OCCN(C)C(=O)CCOCCNC(=O)c2ccc3c(c2)CN([C@@H]2CCC(=O)NC2=O)C3=O)cc1)c1ccccc1", "growth": 85}, {"smiles": "CC/C(=C(/c1ccc(O)cc1)c1ccc(OCCN(C)C(=O)COCCOCCNC(=O)c2ccc3c(c2)CN([C@@H]2CCC(=O)NC2=O)C3=O)cc1)c1ccccc1", "growth": 89.4}, {"smiles": "CC/C(=C(/c1ccc(O)cc1)c1ccc(OCCN(C)C(=O)CCOCCNC(=O)Cc2ccc3c(c2)CN([C@@H]2CCC(=O)NC2=O)C3=O)cc1)c1ccccc1", "growth": 93.1}, {"smiles": "CC/C(=C(/c1ccc(O)cc1)c1ccc(OCCN(C)C(=O)COCCOCCNC(=O)Cc2ccc3c(c2)CN([C@@H]2CCC(=O)NC2=O)C3=O)cc1)c1ccccc1", "growth": 102}, {"smiles": "CC/C(=C(\\c1ccc(O)cc1)c1ccc(OCCNC)cc1)c1ccccc1", "growth": 93.9}]}, {"system": "A549/ATCC NSCLC", "test": "NCI-60 one-dose screen, 48 h (100 = growth as untreated, 0 = no growth, -100 = all killed)", "details": "10 µM", "units": {"growth": "%"}, "values": [{"smiles": "CC/C(=C(\\c1ccc(O)cc1)c1ccc(OCCN(C)C(=O)COCCNC(=O)Cc2ccc3c(c2)CN([C@@H]2CCC(=O)NC2=O)C3=O)cc1)c1ccccc1", "growth": 75.2}, {"smiles": "CC/C(=C(\\c1ccc(O)cc1)c1ccc(OCCN(C)C(=O)CCOCCNC(=O)c2ccc3c(c2)CN([C@@H]2CCC(=O)NC2=O)C3=O)cc1)c1ccccc1", "growth": 82.2}, {"smiles": "CC/C(=C(/c1ccc(O)cc1)c1ccc(OCCN(C)C(=O)COCCOCCNC(=O)c2ccc3c(c2)CN([C@@H]2CCC(=O)NC2=O)C3=O)cc1)c1ccccc1", "growth": 85.3}, {"smiles": "CC/C(=C(/c1ccc(O)cc1)c1ccc(OCCN(C)C(=O)CCOCCNC(=O)Cc2ccc3c(c2)CN([C@@H]2CCC(=O)NC2=O)C3=O)cc1)c1ccccc1", "growth": 87.8}, {"smiles": "CC/C(=C(/c1ccc(O)cc1)c1ccc(OCCN(C)C(=O)COCCOCCNC(=O)Cc2ccc3c(c2)CN([C@@H]2CCC(=O)NC2=O)C3=O)cc1)c1ccccc1", "growth": 88.1}, {"smiles": "CC/C(=C(\\c1ccc(O)cc1)c1ccc(OCCNC)cc1)c1ccccc1", "growth": 88.2}]}, {"system": "A549/ATCC NSCLC", "test": "NCI-60 one-dose screen, 48 h (100 = growth as untreated, 0 = no growth, -100 = all killed)", "details": "10 µM unless noted", "values": [{"smiles": "CC1(C)CC(=O)C2=C(C1)OC(N)=C(c1nc3ccccc3[nH]1)C2c1ccc(Cl)cc1", "note": "(stereo not drawn)", "growth": "64.6% and 115%"}, {"smiles": "COc1cc(C=O)ccc1Oc1nc(Nc2ccc(F)cc2)nc(N(C)C)n1", "growth": "95.1% and 91%"}, {"smiles": "CCC(=O)c1c2c(c3ccc4c5ccccc5ccc4n13)C(=O)c1ccccc1C2=O", "growth": "31.7%"}, {"smiles": "CCCCNC(=S)Nc1ccc(OCc2nc3ccc(Cl)cc3[nH]2)cc1", "growth": "52.7%"}, {"smiles": "Nc1ccc(-c2ccc3ncnc(N4CCc5cc(F)c(Cl)cc54)c3c2)cn1", "growth": "14.2%"}, {"smiles": "N#CC1=C(c2cccs2)Nc2c(c(-c3ccccc3)nn2-c2ccccc2)C12C(=O)Nc1ccc(Cl)cc12", "note": "(stereo not drawn)", "growth": "24.4%"}, {"smiles": "C=CCn1c(O)c(N=Nc2nc(-c3cc4ccccc4oc3=O)cs2)c2ccccc21", "growth": "24.7%"}, {"smiles": "Fc1ccccc1CNc1nc(SCCN2CCOCC2)nc2c1cnn2CC(Cl)c1ccc(Br)cc1", "note": "(stereo not drawn)", "growth": "27.7%"}, {"smiles": "O=C(CSc1nnc(-c2ccc(-c3nc4ccc(Cl)cc4[nH]3)cc2)o1)Nc1ccccc1", "growth": "-31.9% (active)"}, {"smiles": "O=C(CSc1nnc(-c2ccc(-c3nc4ccc(Cl)cc4[nH]3)cc2)o1)Nc1ccc(Cl)cc1", "growth": "-36.2% (active)"}, {"smiles": "Nc1nc(-c2ccccc2)c(N=Nc2ccc(Cl)cc2Cl)s1", "growth": "12.5%"}, {"smiles": "COc1c(B(O)O)cccc1-c1nc2ccc3cn[nH]c3c2c2c1CCCC2", "growth": "41.9%"}, {"smiles": "Nc1nn2c(-c3cc4cc(Br)ccc4oc3=O)ccnc2c1N=Nc1ccccc1", "growth": "53.4%"}, {"smiles": "O=C1/C(=C/c2cnc(-c3ccccc3)s2)SC(=S)N1Cc1ccc2c(c1)OCO2", "growth": "101%"}, {"smiles": "O=C(c1ccc(O)cc1)C1[C@H](c2ccc(Cl)cc2)[C@@H](c2ccccc2)NC12C(=O)Nc1ccc(Br)cc12", "note": "(stereo partly drawn)", "growth": "5.99% (active)"}, {"smiles": "COC(=O)c1cc(C(=O)C(C)(C)C)n2c3ccccc3c3ccccc3c12", "growth": "115%"}, {"smiles": "COc1ccc2[nH]c(O)c(N=Nc3nc(-c4ccccc4)cs3)c2c1", "growth": "2.49% (active)"}, {"smiles": "CC1CCc2c(sc3nc(SCC(=O)c4cccc([N+](=O)[O-])c4)n(-c4ccccc4)c(=O)c23)C1", "note": "(stereo not drawn)", "growth": "89.7%"}, {"smiles": "C=CCSc1nnc(-c2ccc(-c3nc4ccc(Cl)cc4[nH]3)cc2)o1", "growth": "60.3%"}, {"smiles": "O=C(Nc1nc2ccccc2s1)Nc1ccccc1Cl", "growth": "74.5%"}, {"smiles": "CC[C@@]12CC(C(=O)OC)=C3Nc4cc5c(cc4[C@@]34CCN(C[C@H]3O[C@H]31)[C@@H]24)[C@@H]1[C@H](O5)[C@@H](O)[C@@]2(CC)CC(C(=O)OC)=C3Nc4cc(O)ccc4[C@@]34CCN1[C@@H]24", "growth": "4.31% (active)"}, {"smiles": "CCOc1ccccc1NC(=O)N/C(N)=N/c1nc2ccccc2s1", "growth": "13.6%"}, {"smiles": "COc1sc(/C=N/NC(=O)c2[nH]c3ccc(Br)cc3c2-c2ccccc2)cc1Cl", "growth": "-20.2% (active)"}, {"smiles": "COc1cc(CNC(=O)C[C@H](C)CCC=C(C)C)ccc1OCc1cn(-c2ccccc2Cl)nn1", "growth": "64.1%"}, {"smiles": "COc1ccc(-c2cc(C(=O)OCc3ccc(Br)cc3)nn2-c2ccc(S(C)(=O)=O)cc2)cc1OC", "growth": "78.6%"}, {"smiles": "N#CC1=C(c2ccco2)Nc2c(c(-c3ccccc3)nn2-c2ccccc2)C12C(=O)Nc1ccc(Br)cc12", "note": "(stereo not drawn)", "growth": "1.5% (active)"}, {"smiles": "N/C(=N\\c1nc2ccc([N+](=O)[O-])cc2s1)NC(=O)Nc1ccccc1Cl", "growth": "9.92% (active)"}, {"smiles": "S=C(Nc1ccccc1)Nc1ccc(OCc2nc3ccc(Cl)cc3[nH]2)cc1", "growth": "88.2%"}, {"smiles": "COc1ccc(N=Nc2c(N)nn3c(N)c(C#N)c(-c4ccc(C)cc4)nc23)cc1", "growth": "43.3%"}, {"smiles": "O=C(NC(=S)N1CCN(c2ncnc3c2cnn3-c2ccccc2)CC1)c1ccc(F)cc1", "growth": "76.2%"}, {"smiles": "Cc1cccc(C)c1Nc1nnc(-c2c[nH]c3ccccc23)o1", "growth": "98.1%"}]}]}
